Screening data from PubChem BioAssay.
FMDV antiviral: High Throughput Screening for Foot and Mouth Disease Virus Antivirals. FMDV antiviral cell-based qHTS. Potency, µM (top dose mostly 57.9 µM), for inactives: at the top dose activity change, negative = inhibition, actives largely listed as inhibitors. 410,000 tested, 1.2% active; calls by dose curve; tested in HEK293T cells; further: read-out not given here; nearly all actives have a fitted effect of over 45% in size
RE007 growth inh: qHTS Assay for Inhibitors of the HIV-1 protein Vpr | S. pombe RE007 Vpr strain, BacTiter-Glo ATP luminescence, 24 h | Potency, µM (titrated, usually from 92.2 µM), inactives show top-dose activity change, negative = less growth, hits mostly inhibitors | 360,000 tested, 0.21% active; active means well fitted falling curve with a large enough effect; inconclusive means small, poorly fitted or top-dose-only effect; inactive means no such curve, though single readings can be large or run the other way; further: nearly all actives have a fitted effect of over 50% in size
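Fission yeast RE007 carrying one integrated HIV-1 vpr copy, seeded at OD 0.01 in PMG+AL medium with 23 nL pinned compound. Grown 24 h at 30 degrees; viability read by BacTiter-Glo luminescence after 5 min.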
Tb PYK inh: qHTS of Trypanosoma Brucei Inhibitors; pyruvate kinase (Trypanosoma brucei), Q57TT1; TbPYK enzyme, Kinase-Glo Plus ATP luminescence, 45 min; Potency, µM (titrated, usually from 76.8 µM), for inactives: at the top dose activity, negative = inhibition, actives largely listed as inhibitors; 410,000 tested, 0.12% active; AID 624173, 2012; further: nearly all actives have a fitted effect of over 50% in size
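Screened from lowest to highest concentration, compounds were pinned into TbPYK/substrate mixtures, and ADP (130 uM final) was added. Plates sat at room temperature for 45 min prior to Kinase-Glo Plus detection by luminescence.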
Sm TGR block: qHTS Assay for the Inhibitors of Schistosoma Mansoni Peroxiredoxins; Schistosoma mansoni thioredoxin glutathione reductase (TGR), Q962Y6; purified TGR, DTNB reduction, TNB absorbance 405 nm; Potency, µM (highest dose often 114 µM), without a hit: at the top dose activity change, negative = inhibition, most hits filed as inhibitors; 360,000 tested, 3% active; AID 485364, 2010; further: nearly all actives have a fitted effect of over 60% in size
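First, TGR (20 nM dispensed) and NADPH were mixed with compound. Second, a 15 min room-temperature incubation followed. Third, further NADPH and then DTNB were added to start the reaction. Finally, TNB absorbance was monitored kinetically.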
* = called active by the depositor; ? = inconclusive; . = no result shown; [ ] = remark or other dose. The list is not random: actives were taken first. Their share in the collection is about 3.7%. Unless noted, the call rests on the fitted dose curve; in most records, active means well fitted curve in the direction sought with a large enough effect; inconclusive means small, poorly fitted or top-dose-only effect, or another doubt; inactive means no such curve, though single readings can be large; an effect the other way counts as inactive or inconclusive. On the % scale 0 is the no-effect control and ±100 the full control effect; potency means the concentration at half of the fitted maximal effect.

SMILES	FMDV antiviral	RE007 growth inh	Tb PYK inh	Sm TGR block
O=c1c(-c2n[nH]c(=S)n2-c2ccccc2)cccn1Cc1cccc(Cl)c1	-11.7%	10.2%	12.6µM*	-4.0%
O=[N+]([O-])c1ccc(C2Nc3cccc4cccc(c34)N2)cc1	-5.6%	-3.6%	-13.7%	20µM*
CCOc1cc(CNC(=O)c2ccc(C)c(NC(=O)c3nsc4ccccc34)c2)ccc1OC	-18.6%	.	-3.3%	-0.6%
COc1ccccc1C1CN(CC(=O)N[C@H]2CCCCNC2=O)Cc2ccccc2O1 (stereo partly drawn)	-6.4%	.	.	.
Oc1ccccc1Oc1ncc(Br)c(Cl)n1	-27.2%	1.0%	1.6%	35.5µM*
CC(CCc1ccco1)N(C)S(=O)(=O)c1csc(C(N)=O)c1 (stereo not drawn)	-7.0%	-15.2%	-5.3%	-8.5%
Cn1nnnc1SCC1=C(C(=O)O)N2C(=O)[C@@H](NC(=O)[C@@H](O)c3ccccc3)[C@@H]2SC1	.	.	-3.5%[33.2 µM]	.
Cc1cc(C)c(OCC(=O)N(Cc2ccco2)Cc2ccco2)c(C)c1	-15.8%	.	0.4%	-0.6%
O=C(Nc1ccc(F)cc1Cl)c1cnc(N2CCOCC2)c2ccccc12	9.1%	.	0.2%	-5.3%
Cc1ccc2c(c1)COc1c3ccc(C(=O)O)cc3nn1-2	10µM*	-14.2%	?	-6.9%
Cc1ccc(S(=O)(=O)N(C)C(C)CCc2ccco2)cc1 (stereo not drawn)	-22.3%	23.5%	0.5%	50.1µM*
Cc1ccc(NC2=NC(c3ccccc3)n3c(nc(C)cc3=O)N2)c(C)c1 (stereo not drawn)	-2.4%	3.8%	-1.0%	25.1µM*
COc1ccc(C[C@@H]2OC3(C=CC(=O)C=C3)O[C@H]2Cc2ccc(OC)cc2)cc1	14.1µM*	14.4%	-17.5%	.
O=C1c2ccncc2C(=O)N1CO	-9.8%	1.5%	-15.2%	50.1µM*
COc1ccc(S(=O)(=O)N2CCN(CC(=O)c3ccc(O)c(O)c3)CC2)cc1	-14.2%	2.4%	?	20µM*
CON	0.0%	.	.	.
Cc1ccc(S(=O)(=O)c2nc(-c3ccccc3)oc2SCC(=O)NCC2CCCO2)cc1 (stereo not drawn)	3.2%	-3.3%	8.3%	-12.3%
CC(C)c1nn2c(=O)cc(COC(=O)c3ccccc3NC(=O)c3cccc(Cl)c3)nc2s1	8.91µM*	.	1.4%	52.5%
Cc1nnc(NC(=O)c2ccc(-c3ccc(Cl)cc3)o2)s1	6.2%	-29.0%	3.7%	-4.7%
CCCCCCOc1ccc(/C=C/C(=O)Nc2sc3c(c2C(=O)OC)CCC3)cc1OC	14.1µM*	.	6.5%	-1.8%
Cc1nc(NC(=O)/C=C/c2ccco2)sc1C	28.2%	11.4%	-11.9%	50.1µM*
Cc1ccc(C(=O)Nc2ccc(C(=O)OCc3cc(=O)n4nc(C5CC5)sc4n3)cc2)cc1	-14.6%	.	8.5%	5.6%
O=C(Nc1cccc(S(=O)(=O)NC2=NCCCCC2)c1)c1cc(-c2ccncc2)nc2ccccc12	-20.7%	0.5%	-6.0%	4.0%
CCCN1C/C(=C/c2cccc([N+](=O)[O-])c2)C(=O)/C(=C/c2cccc([N+](=O)[O-])c2)C1	2.51µM*	-8.5%	-0.1%	-19.6%
Cn1c(SC2=CS(=O)(=O)c3ccccc32)nc2ccccc21	28.2µM*	4.1%	3.4%	39.8µM*
SMILES	FMDV antiviral	RE007 growth inh	Tb PYK inh	Sm TGR block
COc1cccc(-c2nc(NCC3CCCO3)c3ccccc3n2)c1O (stereo not drawn)	17.8µM*	22.5%	-0.3%	-10.9%
O=S(=O)(c1ccc(NC(=S)N2CCN(c3ccccc3F)CC2)cc1)N1CCOCC1	?	-9.6%	-11.7%	7.3%
CCOc1ccc2nc(N3CCCC(C(=O)NCCc4ccc(OC)cc4OC)C3)sc2c1 (stereo not drawn)	-0.8%	.	2.8%	-0.8%
Cc1csc(NC(=O)CCS(=O)(=O)c2ccc(Br)cc2)n1	-16.6%	-13.3%	-24.2%	3.55µM*
CCCCCCCN1C/C=C\C(c2ccc(OC)cc2)N(Cc2ccc(F)cc2)C(=O)[C@H]1Cc1ccccc1 (stereo partly drawn)	-18.1%	-2.4%	9.4%	-3.3%
Nc1nc(Nc2ccccc2F)sc1C(=O)c1ccc(Cl)cc1	35.1%	.	-3.3%	11.3%
Cc1cccc(NS(=O)(=O)c2ccc(-c3ccc(=O)[nH]n3)o2)c1	13.5%	19.2%	-3.7%	39.8µM*
